From PubChem BioAssay AID687016 (The Scripps Research Institute Molecular Screening Center, 2013)
In all, about 370,000 compounds went through this assay and about 2,800 (0.76%) were called active. For the sample, actives were picked, then their nearest neighbours and some compounds at random. A number with no mark means an inactive call. Rule as the data show it: active = inhibition above about 21%; inactive = the rest.

What follows are compounds tested against E3 ubiquitin-protein ligase UHRF1 (Homo sapiens) (UniProt Q96T88) (assay: UHRF1 methylated DNA binding inhibitors, primary screen, counter-screen for MBD2 inhibitor project, biochemical, TR-FRET, human UHRF1, single concentration (AID 687016;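 also: UHRF1 SRA domain binding a hemimethylated CpG hairpin DNA probe; 0% = median of test compound wells and 100% = reference inhibitor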)). Conditions: UHRF1 binding to methylated oligo, at 4.4 µM, stronger effect = higher value.
Chain of E3 ubiquitin-protein ligase UHRF1 (Homo sapiens) (Q96T88 whole entry, looked up, the tested form may be a part): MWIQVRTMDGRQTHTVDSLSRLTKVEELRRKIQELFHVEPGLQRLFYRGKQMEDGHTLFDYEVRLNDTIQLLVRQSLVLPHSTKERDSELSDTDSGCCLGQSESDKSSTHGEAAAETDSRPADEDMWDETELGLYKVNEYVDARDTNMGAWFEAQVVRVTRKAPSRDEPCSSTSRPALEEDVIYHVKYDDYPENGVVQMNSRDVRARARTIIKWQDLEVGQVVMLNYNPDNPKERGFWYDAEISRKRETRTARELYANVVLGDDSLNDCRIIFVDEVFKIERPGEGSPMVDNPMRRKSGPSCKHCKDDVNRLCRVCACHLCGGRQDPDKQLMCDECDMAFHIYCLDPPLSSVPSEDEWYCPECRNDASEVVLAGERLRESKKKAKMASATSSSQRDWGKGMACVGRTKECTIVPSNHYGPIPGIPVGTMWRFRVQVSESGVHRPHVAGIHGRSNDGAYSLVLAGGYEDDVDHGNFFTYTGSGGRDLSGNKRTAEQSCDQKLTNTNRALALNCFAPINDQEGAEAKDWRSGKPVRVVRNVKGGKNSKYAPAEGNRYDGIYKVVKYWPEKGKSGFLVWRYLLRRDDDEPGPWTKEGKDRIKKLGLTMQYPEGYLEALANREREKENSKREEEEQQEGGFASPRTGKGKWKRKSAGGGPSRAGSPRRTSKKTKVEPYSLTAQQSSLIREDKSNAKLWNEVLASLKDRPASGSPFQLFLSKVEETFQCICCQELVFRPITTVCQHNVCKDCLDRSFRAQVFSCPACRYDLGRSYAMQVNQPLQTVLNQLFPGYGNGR

Structure (SMILES)	inhibition
Cc1c(NC(=S)Nc2ccccc2)c(=O)n(-c2ccccc2)n1C	-4.22%
CC1CCN(c2ccc(C(=O)O)cc2NS(=O)(=O)c2ccc(Br)s2)CC1	-1.98%
CCc1nc2ccccc2n(CCOCCOCCn2c(=O)c(CC)nc3ccccc32)c1=O	0.72%
CN(C(=O)COC(=O)c1cc(-c2ccco2)nc2ccccc12)C1CCS(=O)(=O)C1 (stereo not drawn)	52.1% (active)
Cc1c(CC(=O)N2CCN(C(=O)C3COc4ccccc4O3)CC2)c(=O)oc2c(O)c(O)ccc12 (stereo not drawn)	28.8% (active)
Cc1c(C=O)n(C)n(-c2ccccc2)c1=O	25.1% (active)
CC(C)c1ccc(C(=O)OC2CCOC2=O)cc1 (stereo not drawn)	0.68%
CCCn1c(NC(=O)C23CC4CC(CC(O)(C4)C2)C3)nc2ccccc21	21% (active)
O=C(NCc1ccc(Cl)cc1)NCc1ccc(Cl)cc1	24.9% (active)
Cc1ccc(S(=O)(=O)NC(C)C(=O)NCc2ccc(Cl)cc2)cc1 (stereo not drawn)	0.66%
C[C@H]1CN([C@@H](C)CO)S(=O)(=O)c2ccc(Br)cc2O[C@H]1CN(C)C(=O)c1cnccn1	-0.94%
CCC(NC(=O)C1C2C=CC3(CN(Cc4ccccc4)C(=O)C13)O2)c1ccccc1 (stereo not drawn)	0.23%
CNS(=O)(=O)c1cccc(C(=O)NC2CCCc3ccccc32)c1 (stereo not drawn)	-0.54%
Cc1cccc(NC(=O)C2CCCN(C(=O)Nc3ccc(F)cc3)C2)c1C (stereo not drawn)	10.2%
Cc1ccccc1CS(=O)(=O)Cc1ccc(C(=O)Nc2ccc(Cl)cc2)o1	0.04%
Cc1ccc(Cc2cnc(N)s2)o1	53.9% (active)
Cc1ccnc(-n2sc3ccccc3c2=O)n1	21.5% (active)
CCn1c(=O)n2n(c1=O)[C@@]1(C=C3CCCC[C@H]32)N=C(NC(=O)c2ccccc2)N(Cc2ccccc2)[C@H]1Cc1ccccc1	1.35%
CCCCn1c(N)c(N(CC(C)C)C(=O)c2ccc(Br)o2)c(=O)[nH]c1=O	0.08%
COC(=O)C1CN(CC(C)C)CCS(=O)(=O)N1Cc1ccc(F)cc1 (stereo not drawn)	0.32%
Cc1ccccc1NC(=O)Cn1c(=O)n(CC2CCCO2)c(=O)c2ccccc21 (stereo not drawn)	-0.24%
Cc1cc(C)c(C#N)c(SCC(=O)NN2CC(=O)N(c3ccccc3F)CC2=O)n1	1.74%

Structure (SMILES)	inhibition
Cc1cc(C(=O)Nc2ccc(C)c(S(=O)(=O)N3CCOCC3)c2)c2ccccc2n1	6.42%
CCOC(=O)[C@]12CCCCC/C=C\1N(Cc1ccc(OC)cc1)C(=O)[C@H]2CC(=O)NCCCN1CCCC1=O	-0.93%
N#Cc1ccccc1OC[C@@H](O)CN1CCC(C(O)(c2ccccc2)c2ccccc2)CC1	-2.62%
C=CCn1c(=S)[nH]c2scc(-c3ccco3)c2c1=O	42% (active)
CSc1nccc(NC(=O)c2ccc(C(C)(C)C)cc2)n1	5.85%
COc1ccc(C2CC=C(C(=O)O)C(c3ccccc3F)N2S(=O)(=O)c2ccc(C)cc2)cc1OC (stereo not drawn)	-0.43%
CCOc1ccc(C(C)=O)cc1COC(=O)CN1C(=O)NC2(CCCC2)C1=O	2.29%
COc1ccc(-c2ccc(CN3C(CC(C)C)C(=O)N(Cc4cn(CC5CCCCC5)nn4)CCS3(=O)=O)cc2)cc1 (stereo not drawn)	1.54%
CC(=O)Nc1ccc(OC[C@@H](O)CN2CCC(C(O)(c3ccccc3)c3ccccc3)CC2)cc1	1.32%
CN[C@H]1C[C@H]2c3cc(N4CCOCC4)ccc3CCN2C[C@H]1[C@H](C)O	-0.07%
CCOC(=O)[C@]12CCCC3=C1N(CCC3)C(=O)[C@@H](CC(=O)NCc1cccs1)C2	-1.06%
CC(C)CC(COCc1ccc(Cl)cc1)N1CCN(C(=O)c2ccc(C(F)(F)F)cc2)CCC1=O (stereo not drawn)	10.1%
CCN1CCN(C(=O)N[C@@H](C(=O)N[C@@H]2C(=O)N3C(C(=O)O)=C(CSc4nnnn4C)CS[C@H]23)c2ccc(O)cc2)C(=O)C1=O	-2.2%
O=C(CN1CCCCC1)Nc1ccccc1Cl	45.6% (active)
COc1ccc(C(=O)N2CCC(C(=O)Nc3cccc(C)c3)CC2)cc1OC	-2.09%
Cc1c[nH]c2cccc(-c3ccc(Cl)cc3)c12	-1.82%
CCN(Cc1ccncc1)C(=O)CCc1ccccc1	-1.14%
CCC(C)[C@@H](C(=O)OC)N(CCc1cn(Cc2ccccc2)nn1)S(=O)(=O)c1ccccc1Br (stereo partly drawn)	-0.53%
CC(C)c1ccc(C2C(C#N)=C(N)Oc3c2oc(CO)cc3=O)cc1 (stereo not drawn)	-3.69%
O=C1CCC2(CCC(c3ccc(Cl)cc3)CC2)N1CCO (stereo not drawn)	-1.17%
O=C(Nc1c(-c2ccccc2)nc2c(Br)cc(Br)cn12)c1ccco1	1.55%
COc1cccc(C2=CC(=O)C[C@H](c3ccc(F)cc3)C2)c1OC	-0.67%

Structure (SMILES)	inhibition
CS(=O)(=O)c1cccc(-c2ccc3nncn3c2)c1	4.75%
CC[C@@]1(C(=O)OC)N[C@H](CN(C)C(C)=O)[C@@H]2C(=O)N(C)C(=O)[C@@H]21	4.65%
C=C1C(C(C)C)N(C)C2=NC(c3ccccc3)CC(=O)N12 (stereo not drawn)	-0.97%
COc1ccc(CCNC(=O)CSc2nc3c([nH]2)c(=O)n(C)c(=O)n3C)cc1	-0.65%
Cc1noc(C)c1NC(=O)Nc1ccc2c(c1)C(=O)N([C@H](C)CO)C[C@H](C)[C@@H](CN(C)C(=O)Nc1ccc(C(F)(F)F)cc1)O2	-2.17%
Cc1ccc(NC(=O)c2cc(C)nn2-c2ccccc2)c(C)c1	-1.23%
CCCc1nc2c3ccccc3ccn2c1Cc1ccccc1C(F)(F)F	22.9% (active)
OC(c1ccccc1)C(CN1CCOCC1)c1ccccc1 (stereo not drawn)	-2.23%
O=C(NCc1cccs1)C1CCN(S(=O)(=O)c2ccccc2[N+](=O)[O-])CC1	4.97%
COC(=O)[C@]12C[C@H](CC(=O)NCc3ccccc3)C(=O)N(CCC3=CCCCC3)C1=C[C@H](C(C)C)O[C@@H]2C1CC1	3.6%
O=S1(=O)c2ccc(Br)cc2OC[C@@H](Cc2ccccc2)N1Cc1cn(Cc2ccco2)nn1	-5.15%
CSc1nnc(SCc2nc3sc(C(=O)O)c(C)c3c(=O)[nH]2)s1	32.3% (active)
Nn1c(SCC(=O)N2c3ccccc3Sc3ccccc32)nnc1-c1n[nH]c2c1CCC2	2%
COc1ccc(S(=O)(=O)n2cnc3ccccc32)c(C)c1	1.22%
O=C(Nc1ccccc1C(=O)N1CCCCC1)c1ccco1	3.17%
CN(C)S(=O)(=O)c1cccc(C(=O)N/N=C\c2ccco2)c1	-2.24%
CCCC1=Nc2cc(C(=O)NCc3ccco3)ccc2Sc2ccccc21	0.66%
C=CCN(C)CC#Cc1ccccc1	1.63%
CCc1cccc(OC2OC(CO)C(O)C(O)C2NC(C)=O)c1 (stereo not drawn)	1.52%
O=C(CN1CCCc2ccccc21)NCc1ccc(F)cc1	-2.07%
CCOc1ccccc1NC(=O)C12CC3CC(C1)CC(c1ccc(C)cc1)(C3)C2	2.15%
Cc1ccc(Cn2cc(COC(=O)N(C)Cc3ccccc3)nn2)cc1	-4.1%

Structure (SMILES)	inhibition
O=C(COc1ccccc1)Nc1ccc(N2CCN(C(=O)c3cccs3)CC2)cc1	44.9% (active)
C[C@@H](NC(=O)c1ccccc1OCC(=O)Nc1ccc(I)cc1)C(=O)N(C)Cc1ccccc1	0.7%
O=C(NCc1ccco1)C1CCCN(S(=O)(=O)c2ccc(Cl)s2)C1 (stereo not drawn)	-1.18%
Cc1cc(C)cc(NC(=O)N2CCC(N(C)CCC(C)C)CC2)c1	0.51%
COc1cccc(CSc2nnc(-c3cccnc3)n2Cc2ccccc2)c1	-0.03%
O=C1C(=O)N(Cc2ccc(-c3ccsc3)cc2)c2ccc(OC(F)(F)F)cc21	1.64%
CCCCOCCCNC(=O)C[C@H]1C[C@@]2(C(=O)OC)C(=C[C@H](COCc3ccccc3)O[C@@H]2C)N(Cc2cccc3ccccc23)C1=O	-3.11%
CCCCCCN1CCS(=O)(=O)N(Cc2ccc(C(F)(F)F)cc2)C(C(=O)OC)C1 (stereo not drawn)	-2.34%
COc1ccc(C(=O)OCCN(C)C2CN(Cc3cn(Cc4cccc(C)c4)nn3)S(=O)(=O)C2)cc1OC (stereo not drawn)	13.8%
COc1ccc(CCn2c(=N)c(C(=O)NCC3CCCO3)cc3c(=O)n4cccc(C)c4nc32)cc1OC (stereo not drawn)	24.6% (active)
O=C(CSc1nnc(-c2ccccc2)n1Cc1ccco1)Nc1ccccc1-c1ccccc1	-1.14%
O=C(COC(=O)c1cc([N+](=O)[O-])ccc1NCc1ccccc1)NC1CCCCC1	-2.56%
Cc1ccc(NC(=O)OCc2cncs2)cc1	49.5% (active)
O=C(CSc1nc2ccccc2n1Cc1ccccc1Cl)N/N=C\c1c[nH]c2ccccc12	-1.5%
COC(=O)[C@@]12CCCCC=C1N(CCc1ccc(Cl)cc1)C(=O)[C@H]2CC(=O)NCc1ccc(OC)c(OC)c1	0.86%
COc1ccccc1NC(=O)C1CCCN1S(=O)(=O)c1ccc(Cl)cc1 (stereo not drawn)	-0.35%
Cc1cnc(C(=O)N2CCCC(C(=O)c3ccc(C(F)(F)F)cc3)C2)cn1 (stereo not drawn)	22% (active)
O=C(CSc1nnc(-c2ccccn2)n1-c1ccccc1)Nc1ccc2cn[nH]c2c1	-1.24%
CC1(C)C(=O)Nc2ccccc2N1C(=O)COC(=O)Cn1cnc2ccccc2c1=O	1.64%
COC(=O)Cc1csc(/N=C/c2c(O)n(-c3cccc(C(F)(F)F)c3)c(=O)c3ccccc23)n1	20.8% (active)
COc1cccc(NC(=O)c2cc(S(=O)(=O)N3CCc4ccccc43)cn2C)c1	-1%
CCOc1ccc(NC(=O)c2ccc(NC(=O)COC(=O)c3ccc(NC(=O)CC#N)cc3)cc2)cc1	23.6% (active)
